# B2AR arrestin: agonists driving beta-arrestin recruitment to human beta2-adrenergic receptor. Potency, µM (highest dose often 46.1 µM), for inactives: at the highest dose activation, hits mostly activators. beta-arrestin recruitment to beta2AR, cell-based reporter. P07550. hit rate 0.02% among 330,000;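 further: potency means the concentration at half of the fitted maximal effect; 0% = DMSO controls and full agonism = EC100 isoproterenol or metaproterenol; nearly all actives have a fitted effect of over 65% in size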
# D3 ag: D3 dopamine receptor (human) agonism | P35462 | D3R DiscoveRx beta-arrestin cells, luminescence, 90 min | max activation, % | hit rate 0.58% among 410,000 | AID 652048; in the data active means max activation above about 30%; further: 0% is about no effect
#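 Agonist mode: compounds and dopamine controls were applied to plated cells for 90 min at 37 degrees C after an overnight attachment at 1500 cells/well. Luminescent read-out followed 30 - 60 minutes at room temperature with DiscoveRx detection reagent.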
# IDH1 R132H inh: inhibitors of human mutant IDH1 R132H | IDH1-R132H enzyme, NADPH consumption, diaphorase/resazurin fluorescence | Potency, µM (titrated, usually from 76.6 µM), inactives show at the top dose activity change, negative = inhibition, most hits filed as inhibitors | hit rate 0.093% among 390,000 | AID 602179; further: potency means the concentration at half of the fitted maximal effect; on the % scale 0 is the no-effect control and ±100 the full control effect; nearly all actives have a fitted effect of over 65% in size
# Target sequence (O75874 whole entry R132H, stated change not applied): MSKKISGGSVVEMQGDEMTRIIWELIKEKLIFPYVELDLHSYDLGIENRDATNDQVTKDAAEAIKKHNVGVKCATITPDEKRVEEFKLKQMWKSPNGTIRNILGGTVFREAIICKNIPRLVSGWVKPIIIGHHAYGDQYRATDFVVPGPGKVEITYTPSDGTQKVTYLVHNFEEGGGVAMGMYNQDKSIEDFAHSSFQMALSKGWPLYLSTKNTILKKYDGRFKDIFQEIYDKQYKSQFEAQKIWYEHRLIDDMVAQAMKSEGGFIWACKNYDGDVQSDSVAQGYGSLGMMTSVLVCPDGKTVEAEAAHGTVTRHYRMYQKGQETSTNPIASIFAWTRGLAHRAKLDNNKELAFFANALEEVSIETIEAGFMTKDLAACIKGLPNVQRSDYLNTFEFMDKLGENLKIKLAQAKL
#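 IDH1-R132H (0.5 ug/mL) preincubated 30 min with compound, then NADPH (0.016 mM) and alpha-KG (2 mM) added; 80 min at RT, pH 7.5. Remaining NADPH coupled via diaphorase/resazurin to fluorescence (540/590 nm); concentration-response curves normalized to no-enzyme control.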
# D3 antag: antagonists of human D3 dopamine receptor. max response, negative = inhibition, %. hit rate 2.5% among 360,000. P35462. AID 652054. D3R cells, DiscoveRx beta-arrestin luminescence, antagonist mode; hits give low values; in the data active means max response below about -50%; inconclusive means no clear call, values can overlap the other calls; further: on the % scale 0 is the no-effect control and ±100 the full control effect
#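 Cells expressing the human receptor were seeded at 1500 cells/well, incubated overnight at 37 degrees C in 5% CO2, then exposed to library compounds with dopamine controls for 90 minutes at 37 degrees C before luminescent detection.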
# Integrin act MD: activators of alpha7 integrin expression for muscular dystrophy; alpha7betagal myoblasts, beta-gal FDG fluorescence, 48 h; Potency, µM (top dose mostly 38.3 µM), without a hit: at the top dose activation, hits mostly activators; hit rate 0.064% among 350,000; AID 624291;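 further: potency means the concentration at half of the fitted maximal effect; 100% = response of the positive control SU9516; nearly all actives have a fitted effect of over 60% in size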
#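 Alpha7betagal+/- myoblasts (passage 13) were plated 16-24 hr, then exposed to compounds (1:260 dilution of DMSO stock) for 48 hours at 37C. After MPER lysis, β-galactosidase reporter activity was read as FDG fluorescence (ex 480/em 540) after 30 minutes.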
# * hit, by the source's call; ? = inconclusive; nt = no result shown; ! = not active in a repeat; [ ] = remark or other dose. Compounds with a hit are over-represented: about 2.9% of the library has one in this group of screens. Unless noted, the call rests on the fitted dose curve; in most records, active means well fitted curve in the direction sought with a large enough effect; inconclusive means small, poorly fitted or top-dose-only effect, or another doubt; inactive means no such curve, though single readings can be large; an effect the other way counts as inactive or inconclusive.
SMILES,B2AR arrestin,D3 ag,IDH1 R132H inh,D3 antag,Integrin act MD
CN1CCC(=C(c2ccccc2)c2ccc(Br)cc2)CC1,nt,-25.7,-1.4%,-99.0*,-66.5%
Cc1cccc2nc(-c3cccnc3)c(Nc3ccc(C(C)C)cc3)n12,nt,8.1,?,nt,nt
COC(=O)[C@H](C)N(Cc1ccc(Cl)c(Cl)c1)S(=O)(=O)CCN1CCN(c2ccccc2)CC1,-0.2%,-32.3,13.8%,-70.8*,14.3%
CC(=O)N(C1CC(C)C(C#N)(C#N)C1(C#N)C#N)N(C)C (configuration not stated),-0.2%,-17.9,4.4%,-70.7*,-62.8%
CC1=C/C(=N\OS(=O)(=O)c2ccccc2)C(C(C)C)=CC1=O,?,-3.8,23.7%,-15.4,-55.1%
COCCCNCCCOc1ccc(C(C)(C)c2ccccc2)cc1,-2.5%,-11.0,3.0%,-21.9,-45.4%
CCN1\C(=C/C=C/C=C/c2sc3ccccc3[n+]2CC)Sc2ccccc21,nt,-19.9,nt,nt,nt
COc1ccc(/C=C2\CCCCC2=O)cc1,nt,-3.3,11.1%,-7.3,-59.5%
CC(=O)c1ccc(NC(=O)CSc2cn(CC(=O)N(C(C)C)C(C)C)c3ccccc23)cc1,nt,-7.8,?,nt,nt
O=C1C(Cl)=C(Nc2ccc3cn[nH]c3c2)C(=O)c2ccccc21,0.6%,-10.9,-2.1%,-119.7*,-60.3%
Cc1nonc1OCCN1CCN(c2ccccc2[N+](=O)[O-])CC1,0.2%,-9.0,5.3%,-58.2*,12.6%
CCOC(=O)c1c(-c2ccc(C)cc2)csc1NC(=O)c1ccc(N2C(=O)CCC2=O)cc1,-0.7%,0.9,-4.1%,10.1,3.6%
O=C(NC1=C(Nc2ccc(Cl)cc2)C(=O)c2ccccc2C1=O)c1ccccc1,-0.8%,1.9,7.9%,-29.7,0.0%
COc1ccc(C)cc1NC(=O)c1ccc(CN2CCN(c3ccccc3)CC2)cc1,0.3%,20.0,3.7%,?,-16.9%
CC1(C(=O)NCc2ccc(F)c(F)c2)Cc2c(-c3cccc(C(F)(F)F)c3)ccnc2O1 (configuration not stated),nt,-2.6,nt,29.3,nt
O=S(=O)(NCCN1CCCC1)c1cccc2cccnc12,-0.6%,-13.9,-5.1%,?,2.1%
CN(C(=O)c1ccc(OC2CCN(CCc3ccccc3)CC2)cc1)C1CCOCC1,0.4%,-21.1,-6.1%,-82.5*,-13.4%
CCCc1nc2ccccc2c(C(=O)OCC(=O)Nc2cccc(S(=O)(=O)N3CCOCC3)c2)c1CC,-0.4%,1.2,5.0%,15.7,-36.2%
CC(C)(C)c1ccccc1OCCCCN1CCCC1,-0.2%,-16.7,7.6%,-68.0*,-32.0%
CCOc1c(OC(C)=O)ccc(/C=C/c2ccc3cccc(OC(C)=O)c3n2)c1[N+](=O)[O-],-0.3%,0.0,-1.7%,0.0,0.0%
CCOC(=O)c1[nH]c(C)c(C(=O)OCC)c1C,-0.7%,-1.9,0.7%,-20.2,4.6%
O=C(NCc1ccccc1Cl)c1ccc(NC(=O)N2CCSc3ncccc32)cc1,nt,4.7,-15.3%,nt,nt
O=C(Nc1ccc(S(=O)(=O)N2CCCCC2)cc1)c1ccc(CN2CCc3ccccc3C2)cc1,0.0%,-14.0,-7.3%,-21.8,-36.6%
O=C(Nc1ccc(F)cc1)c1ccc(-n2cnc3cccnc32)cc1,nt,-11.9,-8.4%,nt,nt
Cc1ccccc1NS(=O)(=O)c1ccc(OCC(=O)N2CCCCC2)cc1,-0.1%,32.3*,5.2%,9.0,40.8%
SMILES,B2AR arrestin,D3 ag,IDH1 R132H inh,D3 antag,Integrin act MD
S=c1nc(-c2ccccn2)c(-c2ccccn2)n[nH]1,nt,-11.3,nt,-77.9*,nt
COc1ccccc1N1CCN(C(=O)c2ccccc2N(C)S(=O)(=O)c2ccc(C)cc2)CC1,-1.2%,2.6,0.9%,15.7,-17.5%
COc1ccc(C)cc1NC(=O)CCN1CCN(c2ccccc2F)CC1,-3.1%,34.2*,0.9%,?,?
COc1ccc(C(=O)Nc2ccc3c(c2)nc(CN2CCCC2)n3C)cc1,0.1%,44.9*,-6.8%,-16.9,?
CCOC(=O)c1c(C(=O)OCC)c(C)n(N2C(=O)CSC2=S)c1C,-0.4%,-2.1,5.1%,-62.1*,16.2%
CN(CCO)c1cc(Sc2nc3ccccc3s2)c2nonc2c1[N+](=O)[O-],3.4%,-37.4,6.2%,-84.1*,-42.9%[7.66 µM]
CCn1c(=O)cc(SCC(=O)NCCc2cc(OC)ccc2OC)c2ccccc21,nt,-6.6,-6.8%,nt,nt
Cc1ccc(C(=O)N2[C@@H]3CN(C)C(=O)[C@@]2(C)[C@H]2C(=O)N(Cc4ccccc4)C(=O)[C@@H]32)cc1,nt,31.9*,-1.4%,11.9,-6.3%
O=[N+]([O-])c1ccc(Sc2nnnn2-c2ccccc2)nc1,-0.4%,5.4,-6.1%,?,-62.2%
COC(=O)C1(Cc2cc(-c3cccc(Br)c3)no2)CCN(C(=O)OC(C)(C)C)CC1,0.6%,4.7,3.6%,-21.6,-22.4%
N#Cc1c(F)cccc1N1CCN(Cc2ccc3c(c2)OCO3)CC1,0.1%,-30.9,-1.9%,-91.0*,16.9%
Clc1ccc(CNC2CCN(Cc3ccccc3)CC2)cc1,-0.6%,-21.0,7.2%,-16.7,?
COc1cc(CN2CCC(Cc3ccccc3)CC2)c([N+](=O)[O-])cc1OC,-1.1%,-0.3,5.9%,20.6,-32.5%
N#CC(=C1C=CC(=NO)C(Cl)=C1)c1ccccc1,nt,-13.1,nt,-81.5*,nt
CCn1cc(S(=O)(=O)c2ccccc2)c(=O)c2cc(C)ccc21,nt,-14.0,-15.5%,nt,nt
CCOc1ccc2nc(S(=O)(=O)NC(=O)C3(C)CCN3C(=O)CCc3cccs3)sc2c1 (configuration not stated),nt,4.8,nt,-2.4,nt
Cc1cc(C)n(CCCNCC(O)c2ccccc2)n1 (configuration not stated),-0.1%,-27.3,-2.0%,-64.2*!,-1.8%
COc1ccc(C(O)(C(C)C)C(CN2CCOCC2)c2ccc(Cl)cc2)cc1 (configuration not stated),-0.8%,-6.6,7.1%,-54.9*,19.7%
C=CCn1c(C)cc(C(=O)CSc2nc3ccccc3c(=O)[nH]2)c1C,-0.2%,8.6,0.0%,-62.2*,-40.7%
COc1ccc(CNC(=O)Cn2c(=O)nc(-c3ccccc3)c3ccccc32)cc1OC,nt,32.9*,-1.8%,nt,nt
O=C(CCN1CCN(c2ccccc2)CC1)N/N=C/c1ccccc1O,0.1%,-33.1,-1.9%,-67.2*,-6.6%
COc1ccc(C2(CNC(C)=O)CCCC2)cc1OC,0.1%,-3.0,5.2%,-23.4,26.9%
O=C(NCCN1CCC(n2c(=O)[nH]c3ccccc32)CC1)c1ccc(F)c(C(F)(F)F)c1,nt,-13.6,nt,-83.8*,nt

# Screens (PubChem)
